# Assay outcomes as filed in PubChem BioAssay.
# BoNT F protease: BoNT F light chain protease inhibition; 360,000 compounds, 0.22% hits; inhibition, % at 10 µM; Multiplex microsphere protease cleavage assay, flow cytometry; AID 588497; in the data active = inhibition above about 35%, passing the limit was not always enough; inconclusive = no clear call, values can overlap the other calls; also: plate controls were buffer without enzyme for full effect and enzyme alone for no effect
# MazEF act: increases E. coli MazEF RNase cleavage of RNA; P0AE70; FAM/BHQ RNA-DNA oligo cleavage fluorescence, 5 h; activation, % at 20 µM; 350,000 compounds, 0.32% hits; in the data active = activation above about 50%
# Bead autofluor: flagged as autofluorescent in microsphere protease counterscreen | 360,000 compounds, 3.1% hits | fluorescence intensity (test concentration not listed) | compound autofluorescence counterscreen, microsphere flow cytometry; stronger effect = higher value; in the data active = fluorescence intensity above about 16000; inconclusive = no clear call, values can overlap the other calls
# BoNT-A LC inh2: blocks Botulinum neurotoxin A light chain protease; multiplex microsphere protease substrate cleavage, flow cytometry; inhibition, % at 10 µM; 360,000 compounds, 0.17% hits; AID 588499; also: plate controls were buffer without enzyme for full effect and enzyme alone for no effect
# Anthrax LF prot: inhibitors of Bacillus anthracis lethal factor protease; P15917; 360,000 compounds, 0.12% hits; inhibition, % at 10 µM; multiplex microsphere protease cleavage assay, LF; also: plate controls were buffer without enzyme for full effect and enzyme alone for no effect
# The depositor's hits bear a star; ? = inconclusive; . = not tested or not shown. Hits are enriched below; roughly 3.6% of the tested compounds scored in any of these assays. Rule as the data show it, unless noted: active = inhibition above about 30%; inconclusive = no clear call, values can overlap the other calls; inactive = below that.
SMILES,BoNT F protease,MazEF act,Bead autofluor,BoNT-A LC inh2,Anthrax LF prot
CCN(c1ccccc1)S(=O)(=O)c1ccc(OC)c(NC(=O)c2cc(Cl)ccn2)c1,-5,-1,5981,-1,2
Cc1ccc(C2CC(=O)Nc3cc4c(cc32)OCO4)o1 (stereo not given),2,-6,23026*,1,-3
O=C(NCCc1ccccc1)c1ncn[nH]1,0,0,20498*,?,2
Cc1cc2n(n1)C(c1ccc3c(c1)OCO3)Nc1ccccc1-2 (stereo not given),5,-8,21039*,2,-2
Cc1ccc(NC2c3ncccc3C(=O)N2Cc2ccc(F)cc2)cc1 (stereo not given),-6,-4,10645,-2,-6
O=C(Nc1ccccc1)N1CCN(c2nc3ccccc3s2)CC1,3,3,21122*,2,-1
Cn1c(CN2CCCCC2)nc2cc(NC(=O)c3ccc(F)cc3)ccc21,-2,-10,10523,0,-7
CCOC(=O)N1CCN(C(=O)CSCC(=O)Nc2nc(-c3ccc(Cl)s3)cs2)CC1,-1,3,22328*,1,0
COC(=O)Nc1ccc(S(=O)(=O)N(C)C)cc1,-2,4,20816*,0,-3
O=C(N/N=C/c1ccc(N2CCOCC2)cc1)c1ccccc1OCCOc1ccccc1,-7,-1,4547,1,-3
COC(=O)c1nn(-c2ccccc2)c(=O)cc1Oc1ccccc1,1,4,22483*,0,-2
CCOC(=O)C1CCCN(C(=S)NC(=O)/C=C/c2ccc(F)cc2)C1 (stereo not given),-1,3,4645,-2,-1
COc1ccc(-c2nnc(SCC(=O)N3CCCCC3)o2)cc1OC,-14,4,6606,1,2
COc1ccccc1CCN=C(N)NS(=O)(=O)c1ccc(C)c(C)c1,4,-4,5502,3,-3
CSc1ccccc1-n1nnnc1SCC(=O)Nc1ccccc1C,-1,4,20932*,0,0
CS(=O)(=O)c1ccc(Nc2nc(C(N)c3ccccc3)cs2)cc1 (stereo not given),-4,.,3979,0,-5
O=C(CN1CCc2ccccc2C1)Nc1ccccc1N1CCCCCC1,-3,-10,23403*,0,-3
CCCc1[nH]nc2c1C(c1cc(OC)ccc1F)C(C#N)=C(N)O2 (stereo not given),4,-2,18896*,4,-9
COc1cc(C=O)ccc1Oc1ccc(S(=O)(=O)N2CCOCC2)cc1[N+](=O)[O-],-8,0,4256,0,-6
CC(=O)c1c(C)[nH]c(C(=O)CSc2nnc(-c3ccco3)n2Cc2ccccc2)c1C,1,-11,16352*,0,0
CC(=O)c1c(C(C)=O)c(C)n(-c2ccc(O)cc2)c1C,-6,3,21526*,-5,-3
CSc1ccccc1OCc1cc(C(=O)N(C)CC2COCCO2)no1 (stereo not given),2,1,5280,2,-1
COC(=O)c1nn2c(C(F)(F)F)cc(-c3ccc(Br)o3)nc2c1Br,-6,111*,10641,2,-2
Cc1nnc(SCC(=O)N2c3ccccc3Sc3ccccc32)n1N,6,-4,11316,0,-1
CC(NC(=O)Cc1ccc(S(=O)(=O)N2CCOCC2)s1)c1ccc(Cl)cc1Cl (stereo not given),11,3,5993,0,-3
SMILES,BoNT F protease,MazEF act,Bead autofluor,BoNT-A LC inh2,Anthrax LF prot
Nc1nonc1-c1noc(COc2ccccc2Cl)n1,11,2,3596,0,-1
CCOC(=O)c1cc(CC)sc1NC(=O)C1CC(=O)NN1Cc1ccccc1 (stereo not given),-8,-3,2989,-1,-1
COc1ccc(NC(=O)Nc2ccc3c(c2)CCC3)c(OC)c1,0,57*,4450,-2,5
CC(C)COc1ccc(-c2nn(-c3ccccc3)cc2/C=C2/SC(=S)N(CC(=O)O)C2=O)cc1,2,-2,4811,-4,-10
CCOc1ccc(OCCC(=O)N(CCC(C)C)c2c(N)n(Cc3ccccc3)c(=O)[nH]c2=O)cc1,-2,-10,4172,2,-8
CC1(C)C(=O)OC(C(=O)c2ccccc2)C(C)(C)C1=O (stereo not given),3,16,21463*,3,0
COC(=O)CSc1nc2cc(C)ccc2cc1C#N,10,260*,4193,1,-4
C#CCOCCOCCOCCNc1nc(N2CCN(C(=O)[C@H](CCCCN)n3cc([C@@H](N)[C@H](C)CC)nn3)CC2)nc(N2CCN(C(=O)[C@H](CCC(=O)O)n3cc([C@@H](N)CCSC)nn3)CC2)n1,-1,13,3912,0,-5
CN1CCN(c2nc(-c3ccccn3)nc3ccccc23)CC1,-1,3,23212*,-1,-1
CCN(CC)C(=O)C1=C(C)N(CCCOC)C(=O)C(CC(=O)NCC2CCCCC2)C1 (stereo not given),7,2,2972,0,4
C=CCn1c(=S)[nH]c2cc(-c3ccccc3)sc2c1=O,3,-6,4978,2,-1
C/C(=N\O)c1ccc(Cl)cc1Cl,-8,-3,4459,0,-4
CCCCOc1cccc(C2C(C(=O)c3ccc(C)o3)=C(O)C(=O)N2c2nnc(C)s2)c1 (stereo not given),11,154*,6728,-2,3
Cc1ccc(-n2c(Cc3cccn3C)nnc2SCC(=O)NCc2ccc3c(c2)OCO3)cc1,3,-2,21493*,3,-7
CCCCOc1ccc(C(=O)NN2C(=O)NC3(CCCCC3)C2=O)cc1OC,-5,2,6769,-6,-4
Cc1cc(C)nc(SCC(=O)c2c(N)n(C)c(=O)n(C)c2=O)n1,0,3,23309*,?,2
COC(=O)Cc1c[nH]c2cccc(OCC(O)CN(Cc3ccc([N+](=O)[O-])cc3)C(C)(C)C)c12 (stereo not given),-9,4,24016*,-3,-6
COc1ccc(CC(N)c2csc(NC(=O)c3cc(C(C)(C)C)nn3Cc3ccccc3)n2)cc1 (stereo not given),-24,.,2901,0,-2
COc1ccc(-c2nnn(Cc3ccccc3)n2)cc1OC,?,4,3933,0,3
COc1cc(C2Nc3ccc4ncccc4c3C3=C2C(=O)CC(C)(C)C3)cc(OC)c1O (stereo not given),1,8,23335*,-1,1
CCCCNC(=S)N(C)/N=C/c1c(C)[nH]c2ccccc12,-29,12,5277,32*,5
CCOC(=O)c1c(C)[nH]c(C(=O)N(C)CC(=O)Nc2ccc(OCC)c(OCC)c2)c1C,1,-3,3555,0,3
CN1CCN(c2ccccc2NC(=O)c2cc3ccccc3o2)CC1,0,-1,21317*,3,1
CCCCC(=O)Nc1sc2c(c1C(=O)OCC)CCC(C=O)=C2Cl,7,.,21678*,?,4
C=CCSc1nnc(-c2cc(Br)ccc2N)c(=O)[nH]1,-2,5,4053,2,-4
O=C(O)c1cn(-c2ccccc2)nc1-c1cccnc1,-1,5,20326*,1,0
